Measurements as given in PubChem BioAssay AID504433 (National Center for Advancing Translational Sciences (NCATS), 2011).
Several values for one entry are separate records, joined by “and”; a condition that tells them apart may be missing. Identical values can stand only once. Inconclusive results are not listed. A call without a number means that no potency is given here. Activity calls are given as the source filed them. Calls follow the shape of the dose curve; as a rule, active = well fitted inhibition curve with a large enough effect; inconclusive = small, poorly fitted or top-dose-only effect; inactive = flat fitted curve, though single readings scatter.

Experiment: Secondary Assay for lipid storage modulators: Cytotoxcity for probe SAR round 2
Conditions: Drosophila S3 cells viability, CellTiter-Glo ATP luminescence, 24 h; series mostly up to 46.1 µM
Source text: NIH Molecular Libraries Probe Production Centers Network [MLPCN] NIH Chemical Genomics Center [NCGC] MLPCN Grant: 1 R03 MH085686-01 Assay Submitter (PI): Beller, Mathias; Max-Planck-Institut fur Biophysikalische Chemie, Germany. NCGC Assay Overview: Storing lipids as a reservoir for energy or the anabolism of elementary metabolites is a common feature of probably all cells and is conserved from bacteria to humans. The universal cellular lipid storage organelle is the so-called lipid storage droplet (LD). Although ubiquitous, LDs share a simple structure composed of a hydrophobic core that harbors the storage lipids, which is shielded by a droplet-specific phospholipid monolayer to which proteins are attached. The current model of LD biogenesis involves an incorporation of the lipid core into the membrane leaflets of the endoplasmic reticulum (ER) followed by a subsequent budding-like maturation of a LD, which ultimately pinches off. Once released, LD volume can increase by localized lipogenesis or fusion of existing droplet. Storage lipids are re-mobilized enzymatically by lipase activity. Lipase regulation in the adipocyte is heavily studied and involves multiple components including catecholamine signaling, the LD-associated proteins Perilipin and comparative gene identification (CGI-58) and at least two lipases named hormone sensitive lipase (HSL) and adipocyte triglyceride lipase (ATGL). LD regulation outside of the adipocyte is poorly understood and only few components are known. However, there is an urgent need to learn more about ectopic fat depots as mislocalized storage of lipids, for example in the liver or muscle, is an eminent health problem associated with insulin resistance or the metabolic syndrome. We developed a laser-scanning cytometer assay to enable 1,536-well screening and combined the results of the small molecules screen with an RNAi database based on lipid storage. The compound was tested here for cytotoxcity using CellTiter-Glo.
Assay Protocol Summary: Cytotoxcity assay was performed with embryonic Drosophila S3 cells (Bloomington Drosophila Genomics Resource Center [DGRC]). We dispensed 4 uL of cells at 1.25 x 10^6 cells/mL into Greiner solid white 1,536-well plates with a bottle-valve solenoid-based dispenser (Aurora) to obtain 5,000 cells/well. A total of 23 nL of compound solution of different concentrations were transferred to the assay plates using a Kalypsys pin tool equipped with a 1,536-pin array containing 10-nL slotted pins (FP1S10, 0.457-mm diameter, 50.8 mm long; V&P Scientific). One microliter of oleic acid (400 uM) was added, and the plate was lidded with stainless steel rubber gasket lined lids containing pinholes. After 24 hrs of incubation at 24 degrees Celsius and 95% humidity, 4 uL of CellTiter-Glo (Promega) was added to the wells. Luminescence was detected on the Perkin Elmer ViewLux.

| SMILES | Potency |
| --- | --- |
| CCN(CC)C(=O)C1CCN(C(=O)C(C)(C)NC(=O)Nc2ccccc2Cl)CC1 | inactive |
| O=C(N[C@H]1CCCc2c1cnn2-c1ccc(F)cc1F)c1ccccn1 | inactive |
| O=C(NC1CCCc2c1cnn2-c1ccc(F)cc1F)c1ccccn1 (configuration not stated) | 7.05 µM (active) and 11.2 µM (active) |
| CCOC(=O)C1CCN(C(=O)C(C)(C)NC(=O)Nc2ccc(Cl)cc2Cl)CC1 | inactive |
| O=C(NC1CCCc2c1cnn2-c1ccc(F)cc1F)c1cccs1 (configuration not stated) | 5.6 µM (active) |
| CCNC(=O)C1CCN(C(=O)C(C)(C)NC(=O)Nc2ccccc2Cl)CC1 | inactive |
| CCOC(=O)C1CCN(C(=O)C(C)(C)NC(=O)Nc2ccc(CN3CCOCC3)cc2)CC1 | inactive |
| CCOC(=O)C1CCN(C(=O)C(C)(C)NC(=O)Nc2ccc(N(C)C)cc2)CC1 | inactive |
| CCOC(=O)C1CCN(C(=O)C(C)(C)NC(=O)Nc2cccc(OC)c2)CC1 | inactive |
| CCOC(=O)C1CCN(C(=O)C(C)(C)NC(=O)Nc2ccc(OC)c(Cl)c2)CC1 | inactive |
| CCOC(=O)C1CCN(C(=O)C(C)(C)NC(=O)Nc2ccc(C#N)cc2)CC1 | inactive |
| CC(C)(C)OC(=O)NCCOCCOCCOc1ccc(-n2ncc3c2CCCC3NC(=O)c2ccccn2)cc1 (configuration not stated) | 3.15 µM (active) |
| CCOC(=O)C1CCN(C(=O)C(C)(C)NC(=O)Nc2cccc(-c3csc(C)n3)c2)CC1 | inactive |
| CCOC(=O)C1CCN(C(=O)C(C)(C)NC(=O)Nc2ccc3ccccc3c2)CC1 | inactive |
| CCOC(=O)C1CCN(C(=O)C(C)(C)NC(=O)Nc2ccc(N)cc2)CC1 | inactive |
| CCOC(=O)C1CCN(C(=O)C(C)(C)NC(=O)Nc2ccc(F)c(F)c2)CC1 | inactive |
| CCOC(=O)C1CCN(C(=O)C(C)(C)NC(=O)Nc2ccc3c(c2)CCC3)CC1 | inactive |
| CCOC(=O)C1CCN(C(=O)C(C)(C)NC(=O)Nc2cccc(C(=O)OC)c2)CC1 | inactive |
| CC(C)(C)OC(=O)NCCOCCOCCOc1cccc(-n2ncc3c2CCCC3NC(=O)c2ccccn2)c1 (configuration not stated) | 5.6 µM (active) |
| CCOC(=O)C1CCN(C(=O)C(C)(C)NC(=O)Nc2ccccc2Cl)CC1 | inactive |
| O=C(NC1CCCc2c1cnn2-c1ccc(F)cc1F)c1ccccc1 (configuration not stated) | 4.99 µM (active) |
| CC(C)(NC(=O)Nc1ccccc1Cl)C(=O)N1CCC(C(=O)O)CC1 | inactive |
